Bioassay records (PubChem BioAssay)
MPTP block: mitochondrial permeability transition pore inhibitors, primary screen, biochemical, isolated mouse mitochondria, absorbance. Ca2+ swelling absorbance, 30 min. inhibition, % at 10 µM. actives 1.4% (n = 360,000). AID 602449, 2012;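 active = inhibition of 50% or more, scaled per plate between neutral and stimulator controls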
NR3A LBD binder: binders of NR3A ligand-binding domain, primary screen, biophysical, differential scanning fluorimetry, uHTS; Glutamate receptor ionotropic, NMDA 3A (GRIN3A) ligand-binding domain; NR3A LBD differential scanning fluorimetry, Tm shift; 0% = protein alone, 100% = glycine-bound protein; Tm shift relative to glycine control, % at 25 µM; actives 2.5% (n = 340,000);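 active = melting temperature shift of at least 10% of the positive control shift, at one fixed dose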
Mdm2 MdmX PPI: inhibitors of human Mdm2-MdmX association, primary screen, cell-based, luminescence, split luciferase, SaOS-2, uHTS. Protein Mdm4 (Homo sapiens) + E3 ubiquitin-protein ligase Mdm2 (Homo sapiens), …. SaOS-2 split-luciferase Mdm2/MdmX complementation. inhibition, % at 8 µM. actives 3% (n = 330,000). AID 485346, 2010;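 active = inhibition of at least 50% at 8 µM in the primary screen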
Target sequence (O15151 whole entry, looked up): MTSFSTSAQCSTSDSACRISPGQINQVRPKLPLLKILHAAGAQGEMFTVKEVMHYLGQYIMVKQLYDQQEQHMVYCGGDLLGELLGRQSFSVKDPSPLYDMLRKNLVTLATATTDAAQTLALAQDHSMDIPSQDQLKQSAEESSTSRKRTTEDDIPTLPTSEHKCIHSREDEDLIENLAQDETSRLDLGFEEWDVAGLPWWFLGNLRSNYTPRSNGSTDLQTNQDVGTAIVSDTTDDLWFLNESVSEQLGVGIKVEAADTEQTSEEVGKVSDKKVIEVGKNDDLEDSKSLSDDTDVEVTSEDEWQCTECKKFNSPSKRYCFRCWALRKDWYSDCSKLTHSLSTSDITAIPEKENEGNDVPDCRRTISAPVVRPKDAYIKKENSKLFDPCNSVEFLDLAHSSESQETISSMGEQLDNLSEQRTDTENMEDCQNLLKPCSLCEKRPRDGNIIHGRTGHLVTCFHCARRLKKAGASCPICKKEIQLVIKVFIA
Target sequence (Q00987 whole entry, looked up): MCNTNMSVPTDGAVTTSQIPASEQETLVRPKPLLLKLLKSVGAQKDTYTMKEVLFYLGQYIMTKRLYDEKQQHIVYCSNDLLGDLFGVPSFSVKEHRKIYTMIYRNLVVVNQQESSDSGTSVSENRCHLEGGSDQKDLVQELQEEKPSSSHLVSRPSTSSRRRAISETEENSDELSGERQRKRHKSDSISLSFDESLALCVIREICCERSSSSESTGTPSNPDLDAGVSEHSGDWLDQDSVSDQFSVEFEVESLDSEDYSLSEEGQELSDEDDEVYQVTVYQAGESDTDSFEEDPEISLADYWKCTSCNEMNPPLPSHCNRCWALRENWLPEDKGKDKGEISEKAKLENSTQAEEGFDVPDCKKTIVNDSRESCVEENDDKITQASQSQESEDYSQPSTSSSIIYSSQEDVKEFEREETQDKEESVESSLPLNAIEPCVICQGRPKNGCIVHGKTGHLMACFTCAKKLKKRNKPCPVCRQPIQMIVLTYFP
Beta apoptosis: inhibitors of cytokine-induced beta cell apoptosis, primary screen, luminescence; actives 0.8% (n = 300,000); protection from apoptosis, % (test concentration not listed); INS-1E cytokine-induced death, ATP luminescence, 48 h; percent of positive-control rescue, neutral wells zero;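 active = Every replicate reaches about 75%, or at least half do and their mean reaches it too, limit read from the data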;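 also: higher means more ATP so stronger rescue from cytokine killing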
Gli-Sufu block: Gli-Sufu pathway antagonists, primary screen, luciferase luminescence, Sufu-KO-LIGHT cells, uHTS; Sufu-KO-LIGHT fibroblasts, Gli luciferase reporter luminescence; inhibition, % at 5 µM; actives 0.74% (n = 340,000); AID 588413, 2011;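 active = inhibition above about 55%, limit read from the data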
CSC inhib: cancer stem cell viability inhibitors, primary screen, luminescence; inhibition, % at 7.5 µM; cancer stem cell-like cells viability; actives 1.1% (n = 300,000); in the data active = inhibition above about 75%; tested in HMLE shEcad cells
Mdm2 MdmX conf: Mdm2-MdmX complex disruptors, retested hits, confirmation, luminescence, single concentration; shares compounds with Mdm2 MdmX PPI; Mdm2-MdmX binding, luminescent assay; inhibition, % at 8 µM; actives 55% (n = 10,000); AID 489028, 2010; in the data active = inhibition above about 40%
FLuc counter: full-length luciferase signal inhibition, confirmation, counter-screen for Mdm2/MdmX interaction inhibitor project, cell-based, single concentration, SaOS-2; SaOS-2 full-length luciferase counterscreen, luminescence; actives 77% (n = 6,200); inhibition, % at 8 µM; shares compounds with Mdm2 MdmX PPI;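 active = mean inhibition at 8 µM reaching about 37%, which flags the compound as non-specific, limit read from the data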;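 also: p53-null SaOS-2 cells with luciferase driven by a doxycycline-inducible promoter; compound on cells about two nights before reading with doxycycline added after day one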
Gli-Sufu confirm: Gli-SUFU pathway antagonists, confirmation, single concentration, luciferase luminescence, Sufu-KO-LIGHT cells; shares compounds with Gli-Sufu block; Gli luciferase reporter; inhibition, % at 5 µM; actives 40% (n = 2,500); AID 602428, 2012;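 active = mean inhibition at 5 µM reaching about 45%, limit read from the data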
SufuKO cytotox: cytotoxicity in Sufu-KO-LIGHT cells, confirmation, cytotoxicity control for Gli-SUFU antagonist project, cell-based, ATP luminescence, single concentration. AID 651994, 2013. cytotoxicity, % at 5 µM. actives 32% (n = 2,500). shares compounds with Gli-Sufu block;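 active = mean cytotoxicity at 5 µM above about 25%, limit read from the data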;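 also: cells exposed to compound overnight for roughly 16 to 18 hours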
Wnt3a cs: Wnt3a reporter signal inhibition, confirmation, counter-screen for Gli-SUFU antagonist project, Wnt-LIGHT cells, luminescence, single concentration; shares compounds with Gli-Sufu block; Wnt3a-driven luciferase reporter; inhibition, % at 6.25 µM; actives 20% (n = 2,500);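 active = mean inhibition above about 25%, limit read from the data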
MPTP counter: fluorescence retest of MPTP screen hits in isolated mitochondria, single concentration | shares compounds with MPTP block | membrane potential, Rhodamine 123 fluorescence | inhibition, % at 10 µM | actives 78% (n = 5,000) | AID 624504, 2012; in the data active = inhibition above about 22%
MPTP swell DR: mitochondrial permeability transition pore inhibitors, dose response, biochemical, absorbance, uHTS hits; IC50, µM; shares compounds with MPTP block; AID 651561, 2012; actives 58% (n = 780); isolated mitochondria swelling; in the data active = IC50 below about 20 µM
MPTP cs DR: fluorescent counter-screen in isolated mitochondria, dose response, counter-screen for MPTP inhibitor project, biochemical, fluorescence, uHTS hits; isolated mitochondria counterscreen, fluorescence read-out; AID 651564, 2012; actives 49% (n = 780); shares compounds with MPTP block; IC50, µM; in the data active = IC50 below about 80 µM
Hits are given with their value; n = inactive; u = inconclusive; x = no result given; + = active, no number. Shown are actives, neighbours in structure and some others; about 6.6% of the full set was active somewhere.

SMILES	MPTP block	NR3A LBD binder	Mdm2 MdmX PPI	Beta apoptosis	Gli-Sufu block	CSC inhib	Mdm2 MdmX conf	FLuc counter	MPTP counter	others
CC(C)c1ccc(C2C3=C(CC(C)(C)CC3=O)NC3=C2C(=O)c2ccccc23)cc1 (centres undefined)	84.2	n	73.4	n	n	n	n	x	61.0
CCN(CC)C(=O)[C@H]1C[C@H](CC(=O)NCCCN(C)C)C(=O)N2CCc3c([nH]c4cc(-c5ccco5)ccc34)[C@]12C	n	n	n	x	n	x	x	x	x
O=C(CSc1nc2nc(-c3cccs3)cc(C(F)(F)F)c2c(=O)[nH]1)Nc1ccc(F)c(F)c1	76	35	74	n	n	104	46	80	50
CCN1/C(=C/c2ccc3ccccc3[n+]2CC)C=Cc2ccccc21	160	n	89	108	92	n	81	n	68
CC/C(=C(\c1ccc(O)cc1)c1ccc(OCCN(C)C)cc1)c1ccccc1	103	n	93	n	n	n	n	61	n
CC1(c2nnc(-c3ccc(Cl)cc3)o2)CC(c2cccnc2)=NO1 (centres undefined)	n	n	n	n	n	n	x	x	x
CC1CCc2c(sc3ncnc(N4CCOCC4)c23)C1 (centres undefined)	n	n	n	n	n	n	x	x	x
COc1ccc2c(c1)C(C)=CC(C)(C)N2S(=O)(=O)c1ccc(C)cc1	n	n	63	n	67	n	67	96	x	Gli-Sufu confirm=56;SufuKO cytotox=58;Wnt3a cs=30
NCCc1c(-c2ccccc2)n(-c2ccccc2)c2ccccc12	78.8	n	61.1	x	n	x	53.2	70.7	n
COCCSc1nc2c(c(=O)[nH]c(=O)n2C)n1CCCc1ccccc1	n	n	n	n	n	n	x	x	x	Gli-Sufu confirm=n;SufuKO cytotox=n;Wnt3a cs=n
Cc1ccc2nc(/C(C#N)=C\c3ccc(Oc4ccc(C(F)(F)F)cc4[N+](=O)[O-])cc3)[nH]c2c1	99.4	n	60.7	n	n	n	43.9	75.2	58.9
COc1ccc(-c2cc3c(=O)n(CC(=O)NCCCN4CCC(Cc5ccccc5)CC4)ncn3n2)cc1	85.3	n	87.1	n	n	n	n	67.6	n
CO[C@@H]1CN(C)C(=O)c2cc(NC(=O)NC3CCCCC3)ccc2OC[C@@H](C)N(CCc2ccccc2)C[C@@H]1C	n	x	x	x	x	x	x	x	x
CCN(C(=O)CN1C(=O)S/C(=C\c2ccc(F)cc2)C1=O)C1CCS(=O)(=O)C1 (centres undefined)	n	n	n	n	n	n	x	x	x
Cc1cc(C)nc(CCNC(=O)c2cc(COc3c(C)cccc3C)on2)n1	n	n	n	n	n	n	x	x	x
CC1CC(=O)N(c2ccc(C(C)C)cc2)C(=O)C1	n	n	n	n	n	n	x	x	x	Gli-Sufu confirm=n;SufuKO cytotox=n;Wnt3a cs=n
COc1cccc(C(=O)Nc2cccc(NC(=O)c3ccccc3Cl)c2)c1	n	n	n	x	n	n	x	x	x
CCN(CCn1cccn1)C(=O)CC1C(=O)NCCN1CCc1ccccc1 (centres undefined)	n	n	n	n	n	n	x	x	x
CCCc1nc(SCC(=O)N2CCC(Cc3ccccc3)CC2)c2c(=O)n(C)c(=O)n(C)c2n1	52.5	n	60.4	n	n	n	41.8	79.0	n
O=C(Nc1ccc(OCC(F)(F)C(F)F)c(C(F)(F)F)c1)c1ccc(Cl)cc1	90.7	31.5	92.2	78.7	n	u	84.6	n	84.5
CC1(c2ccccc2)ON(c2ccccc2C(F)(F)F)C1=O (centres undefined)	x	x	n	n	x	n	x	x	x
O=C(NNc1nc2cc3c(cc2s1)OCO3)c1cccc(F)c1	n	n	n	n	n	n	x	x	x
O=C(Nc1cc(Sc2nc3ccccc3s2)cc([N+](=O)[O-])c1)c1ccccc1F	n	n	n	n	n	n	x	x	x
CN1CCN(c2sc(S(C)(=O)=O)nc2S(=O)(=O)c2ccc(Cl)cc2)CC1	n	n	n	n	n	n	x	x	x
Cc1cccc(C)c1NS(=O)(=O)c1ccc(NC(=O)c2ccc(Cl)c([N+](=O)[O-])c2)cc1	74.5	18.9	98.5	n	n	103.1	68.7	58.7	80.7
SMILES	MPTP block	NR3A LBD binder	Mdm2 MdmX PPI	Beta apoptosis	Gli-Sufu block	CSC inhib	Mdm2 MdmX conf	FLuc counter	MPTP counter	others
Cc1nc(SCc2nc3cc(Cl)c(F)cc3[nH]2)c2oc3ccccc3c2n1	62.8	n	91.7	n	n	x	42.2	n	79.8
CCOc1cc(N(CC)CC)ccc1/C=C(/C#N)c1nc2ccccc2[nH]1	82.5	n	50.6	n	n	n	47.4	91.8	54.4
CCN(CC)CCOc1ccc(/C(=C(/Cl)c2ccccc2)c2ccccc2)cc1	98	n	69	n	n	101	n	76	n	MPTP swell DR=19;MPTP cs DR=43
CCNC(=S)Nc1cccc([N+](=O)[O-])c1	x	x	n	n	x	n	x	x	x
O=C(/C=C/c1ccccc1)NC(NC(=S)Nc1ccc(Cl)cc1Cl)C(Cl)(Cl)Cl (centres undefined)	102	20	95	n	n	110	92	n	63
Cc1nc([N+](=O)[O-])c(Sc2nc3ccccc3[nH]2)n1Cc1ccccc1	n	n	n	n	n	n	x	x	x
COc1ccc(S(=O)(=O)Nc2ccccc2C(=O)Nc2nc(-c3ccc(F)cc3)cs2)cc1OC	97	26	74	n	n	n	66	63	42
